# Measurements reported in PubChem BioAssay (NCI).
# The panel holds about 83,000 compounds, 20% with a hit somewhere; the sample as a whole holds those more often.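 48-hour exposure, single concentration, 96-well plates; percent growth endpoint where 0 means no net growth. Active: below 10.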 Unmarked numbers belong to inactive results. Active and inactive are the calls of the source.
# Test system: SK-MEL-2 melanoma
# Test: NCI-60 one-dose screen, 48 h (100 = growth as untreated, 0 = no growth, -100 = all killed)
# Details: 10 µM unless noted
row,Compound,growth
1,COc1ccc(/C=C/C(c2cc(OC)c(OC)c(OC)c2)n2cncn2)cc1O (stereo not drawn),18.2%
2,COc1ccc(-c2cn(Cc3cc4ccccc4s3)nn2)cc1OCCN1CCCCC1,90.8%
3,COc1ccc(-c2nc3c(c(-c4ccc(Cl)cc4)nn3-c3ccccc3)c(-c3ccccc3)c2C#N)cc1,109%
4,COc1ccc2c(c1)CC[C@@H]1[C@@H]2CC[C@]2(C)C3C(=CC(COC(C)=O)C4C(=O)N(c5ccc(Cl)cc5)C(=O)C43)C[C@@H]12 (stereo partly drawn),108%
5,COc1cc(/C=C/C(=O)N2CCN(C(=O)c3cc(OC)c(OC)c(OC)c3)CC2)ccc1OCCCOc1cc2c(cc1OC)C(=O)N1CCC[C@H]1C=N2,-42.4% (active)
6,CSc1nc2ccc(C)cc2cc1/C=C1/C=C(c2ccccc2)NC1=O,89.5%
7,Cc1ccc2c(c1)sc1nc(-c3c[nH]c4ccccc34)c(Nc3ccccc3)n12,109%
8,N=C(N)c1ccc(-c2ccc(-c3ccccc3)o2)o1,45.1%
9,CN1C(=O)N2CN3CCCN(C3)CN3C(=S)NC1C23 (stereo not drawn),108%
10,Clc1ccc(-c2cc(-c3ccccc3)nc(N3CCN(CCCNc4ccnc5cc(Cl)ccc45)CC3)n2)cc1,12.4%
11,COc1cc(/C=C/c2cc(/C=C/c3ccc(O)c(OC)c3)n(C(=O)Nc3ccc(Cl)cc3)n2)ccc1O,-23.5% (active)
12,N#Cc1c(-c2ccccc2)nc2c(c(-c3ccc(Cl)cc3)nn2-c2ccccc2)c1-c1ccc([N+](=O)[O-])cc1,104%
13,COc1ccc(Oc2ccc(/C=C/C(=O)c3cc4ccccc4oc3=O)cc2)cc1,102%
14,O=[N+]([O-])c1c(O)c(Cl)cc(Cl)c1Cl,113%
15,O=S(O)c1cc(Cl)cc(Cl)c1OCc1ccccc1,105%
16,Cc1oc(-c2ccc(Cl)cc2)nc1C1=NN(C(=O)c2ccncc2)C(c2ccccc2)C1 (stereo not drawn),97.2%
17,CS(=O)(=O)c1ccc(-c2nc3ccccc3n2CC(=O)N/N=C/c2ccccc2)cc1,99.7%
18,CCCn1c(=S)sc2c(NNC(C)=O)nc(C)nc21,92.5%
19,N#CSc1c[nH]c2ccc(/C=C/C(=O)/C=C(O)/C=C/c3ccc4[nH]cc(SC#N)c4c3)cc12,34.2%
20,Fc1cccc(-c2nc(-c3c[nH]c4ncccc34)cs2)c1,117% [100 µM]

row,Compound,growth
1,COc1ccc(Oc2ccc(/C=C/C(=O)c3ccc(OC)c(OC)c3)cc2)cc1,89%
2,CCCCn1c(NC(C)=O)c(S(=O)(=O)c2ccccc2)c2nc3ccccc3nc21,121%
3,COc1cc(O)c2c(=O)c3c(CC=C(C)C)cc(OC)c(O)c3oc2c1,29.1%
4,CC12OC(CC(O)C1O)n1c3ccccc3c3c4c(c5c6ccccc6n2c5c31)C(=O)N(CCN1CCCC1)C4=O (stereo not drawn),31.9%
5,C=C1CC[C@@H]2C(C)(C)[C@H](O)CC[C@@]2(C)[C@@H]1COc1ccc2ccc(=O)oc2c1,63.8%
6,COc1c2c(cc3c1C(=O)N[C@@H]1[C@@H](O)[C@@H](O)[C@H](O)C[C@@H]31)OCCO2,100%
7,C=C1C(=O)O[C@H]2[C@H]1CC/C(COC(=O)NCc1ccc(Cn3c(=O)sn(-c4ccccc4)c3=O)cc1)=C\CC[C@@]1(C)O[C@@H]21,49.6%
8,Cc1nc2sc(C(=O)Nc3ccccn3)c(N)c2cc1C(C)O (stereo not drawn),53.9%
9,c1cc(OCCN2CCCC2)ccc1CNc1ccc2nc(CCC3CCCCC3)[nH]c2c1,35.6%
10,Cc1nc([P+](c2ccccc2)(c2ccccc2)c2ccccc2)c(N2CCCCC2)o1,41.2%
11,COc1cc(/C=N/NC(=O)c2ccc(-n3cc(-c4ccccc4)nn3)cc2)cc(OC)c1OC,98%
12,C=CN(C(=O)N1CCN(c2cc3c(cc2F)c(=O)c(C(=O)O)cn3C2CC2)CC1)c1nc(-c2ccc(Cl)cc2)cs1,86.5%
13,COc1ccccc1/C=C/C(=O)Nc1ccc(F)cc1,99.1%
14,CC(C)c1ccc2c(c1)CC[C@H]1[C@](C)(C(=O)OCC#CCN3CCCC3)CCC[C@]21C,103%
15,COc1ccc2c(O)c(/C=C3\N=Nc4ncccc43)oc2c1C[C@@H]1CCNC[C@H]1F,-17.9% (active)
16,c1ccc2cc(Cn3cc(CSc4nc5ccccc5s4)nn3)ccc2c1,90.6%
17,COCC(=O)Oc1cc(-c2ccc(C)cc2C)c(OC(=O)COC)c(-c2ccc(C)cc2C)c1,28.9%
18,Cc1nc2ccccc2c(/C=C/c2ccc(F)cc2)c1C(=O)/C=C/c1ccccc1,14.2%
19,O=C1C=C(SCCO)C(=O)c2ccccc21,28.4%

# Test system: EKVX NSCLC
# Test: as above
# Details: 10 µM unless noted
row,Compound,growth
1,COc1ccc(/C=C/C(c2cc(OC)c(OC)c(OC)c2)n2cncn2)cc1O (stereo not drawn),59.4%
2,COc1ccc(-c2cn(Cc3cc4ccccc4s3)nn2)cc1OCCN1CCCCC1,84.3%
3,COc1ccc(-c2nc3c(c(-c4ccc(Cl)cc4)nn3-c3ccccc3)c(-c3ccccc3)c2C#N)cc1,107%
4,COc1ccc2c(c1)CC[C@@H]1[C@@H]2CC[C@]2(C)C3C(=CC(COC(C)=O)C4C(=O)N(c5ccc(Cl)cc5)C(=O)C43)C[C@@H]12 (stereo partly drawn),108%
5,COc1cc(/C=C/C(=O)N2CCN(C(=O)c3cc(OC)c(OC)c(OC)c3)CC2)ccc1OCCCOc1cc2c(cc1OC)C(=O)N1CCC[C@H]1C=N2,8% (active)
6,CSc1nc2ccc(C)cc2cc1/C=C1/C=C(c2ccccc2)NC1=O,61.4%
7,Cc1ccc2c(c1)sc1nc(-c3c[nH]c4ccccc34)c(Nc3ccccc3)n12,101%
8,N=C(N)c1ccc(-c2ccc(-c3ccccc3)o2)o1,51.9%
9,CN1C(=O)N2CN3CCCN(C3)CN3C(=S)NC1C23 (stereo not drawn),104%
10,Clc1ccc(-c2cc(-c3ccccc3)nc(N3CCN(CCCNc4ccnc5cc(Cl)ccc45)CC3)n2)cc1,80.1%
11,COc1cc(/C=C/c2cc(/C=C/c3ccc(O)c(OC)c3)n(C(=O)Nc3ccc(Cl)cc3)n2)ccc1O,16.9%
12,N#Cc1c(-c2ccccc2)nc2c(c(-c3ccc(Cl)cc3)nn2-c2ccccc2)c1-c1ccc([N+](=O)[O-])cc1,103%
13,COc1ccc(Oc2ccc(/C=C/C(=O)c3cc4ccccc4oc3=O)cc2)cc1,94.5%
14,O=[N+]([O-])c1c(O)c(Cl)cc(Cl)c1Cl,107%
15,O=S(O)c1cc(Cl)cc(Cl)c1OCc1ccccc1,99.1%
16,Cc1oc(-c2ccc(Cl)cc2)nc1C1=NN(C(=O)c2ccncc2)C(c2ccccc2)C1 (stereo not drawn),95.8%
17,CS(=O)(=O)c1ccc(-c2nc3ccccc3n2CC(=O)N/N=C/c2ccccc2)cc1,92.9%
18,CCCn1c(=S)sc2c(NNC(C)=O)nc(C)nc21,88.5%
19,N#CSc1c[nH]c2ccc(/C=C/C(=O)/C=C(O)/C=C/c3ccc4[nH]cc(SC#N)c4c3)cc12,28.8%
20,Fc1cccc(-c2nc(-c3c[nH]c4ncccc34)cs2)c1,28.6% [100 µM]

row,Compound,growth
1,COc1ccc(Oc2ccc(/C=C/C(=O)c3ccc(OC)c(OC)c3)cc2)cc1,79.4%
2,CCCCn1c(NC(C)=O)c(S(=O)(=O)c2ccccc2)c2nc3ccccc3nc21,95.5%
3,COc1cc(O)c2c(=O)c3c(CC=C(C)C)cc(OC)c(O)c3oc2c1,53.7%
4,CC12OC(CC(O)C1O)n1c3ccccc3c3c4c(c5c6ccccc6n2c5c31)C(=O)N(CCN1CCCC1)C4=O (stereo not drawn),38.4%
5,C=C1CC[C@@H]2C(C)(C)[C@H](O)CC[C@@]2(C)[C@@H]1COc1ccc2ccc(=O)oc2c1,57.8%
6,COc1c2c(cc3c1C(=O)N[C@@H]1[C@@H](O)[C@@H](O)[C@H](O)C[C@@H]31)OCCO2,98.2%
7,C=C1C(=O)O[C@H]2[C@H]1CC/C(COC(=O)NCc1ccc(Cn3c(=O)sn(-c4ccccc4)c3=O)cc1)=C\CC[C@@]1(C)O[C@@H]21,77.1%
8,Cc1nc2sc(C(=O)Nc3ccccn3)c(N)c2cc1C(C)O (stereo not drawn),86%
9,c1cc(OCCN2CCCC2)ccc1CNc1ccc2nc(CCC3CCCCC3)[nH]c2c1,80.9%
10,Cc1nc([P+](c2ccccc2)(c2ccccc2)c2ccccc2)c(N2CCCCC2)o1,63.4%
11,COc1cc(/C=N/NC(=O)c2ccc(-n3cc(-c4ccccc4)nn3)cc2)cc(OC)c1OC,91.1%
12,C=CN(C(=O)N1CCN(c2cc3c(cc2F)c(=O)c(C(=O)O)cn3C2CC2)CC1)c1nc(-c2ccc(Cl)cc2)cs1,81.8%
13,COc1ccccc1/C=C/C(=O)Nc1ccc(F)cc1,73.2%
14,CC(C)c1ccc2c(c1)CC[C@H]1[C@](C)(C(=O)OCC#CCN3CCCC3)CCC[C@]21C,74.8%
15,COc1ccc2c(O)c(/C=C3\N=Nc4ncccc43)oc2c1C[C@@H]1CCNC[C@H]1F,-5.63% (active)
16,c1ccc2cc(Cn3cc(CSc4nc5ccccc5s4)nn3)ccc2c1,101%
17,COCC(=O)Oc1cc(-c2ccc(C)cc2C)c(OC(=O)COC)c(-c2ccc(C)cc2C)c1,57.1%
18,Cc1nc2ccccc2c(/C=C/c2ccc(F)cc2)c1C(=O)/C=C/c1ccccc1,38.2%
19,O=C1C=C(SCCO)C(=O)c2ccccc21,53.5%
